KB-V1 cytotox: kills drug-selected multidrug resistant KB-V1 cells; Potency, µM (top dose mostly 46.1 µM), actives largely listed as cytotoxic; 3.4% of 400,000 active; AID 1347076; KB-V1 MDR cells viability, CellTiter-Glo, 72 h; further: on the % scale 0 is the no-effect control and ±100 the full control effect; nearly all actives have a fitted effect of over 60% in size
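Cytotoxicity via CellTiter-Glo luminescence after 72 h compound exposure at 37 degrees C. Cells: drug-selected KB-V1 line, DMEM phenol-red free plus 10% FBS. Compounds tested at multiple concentrations; normalized data fitted to concentration-effect curves.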
ATXN viability: reduces viability in counter-screen for ATXN expression inhibitors. AID 651635. Potency, µM (titrated, usually from 56.7 µM), actives largely listed as cytotoxic. 0.49% of 400,000 active. S2 cells (HEK-293 line with an ATXN2-luciferase reporter) viability, CellTiter-Fluor protease fluorescence, 24 h; further: nearly all actives have a fitted effect of over 40% in size
HT1080 IDH1KD tx: kills HT-1080 cells with IDH1 knockdown. HT-1080 IDH1 knockdown viability, ATP luminescence, 48 h. Potency, µM (top dose mostly 46.1 µM), without a hit: at the highest dose activity, negative = toxicity, most hits filed as cytotoxic. AID 686971. 2% of 360,000 active;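 further: 0% = DMSO wells and -100% = cell-free medium wells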
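HT-1080-IDH1KD cells (IDH1 knocked down), 750/well in RPMI with 5% FBS, treated with compound 48 h at 37 degrees C. Viability by CellTiter-Glo luminescence, normalised to DMSO and no-cell wells; concentration-response curves classed.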
HT1080NT lethal: kills 2HG-producing HT-1080-NT fibrosarcoma cells | 1.6% of 360,000 active | HT-1080-NT fibrosarcoma viability, CellTiter-Glo ATP luminescence, 48 h | Potency, µM (titrated, usually from 46.1 µM), inactives show at the top dose activity, negative = less viability, most hits filed as cytotoxic | AID 686970;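 further: NT is the 2HG producing partner of a matched IDH1 knockdown line; 0% = DMSO-treated cells and -100% = media-only wells without cells; nearly all actives have a fitted effect of over 55% in size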
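A 48-hour cytotoxicity screen used HT-1080-NT cells plated 2 hours before compound delivery. ATP-based CellTiter-Glo luminescence measured viability, normalized to DMSO and no-cell controls.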
ATXN2 expr inh: ATXN2 expression inhibition; HEK-293 ATXN2-luciferase reporter, luminescence, 24 h; Potency, µM (titrated, usually from 57 µM), inactives show top-dose activity change, negative = inhibition, usual class: inhibitors; 0.72% of 360,000 active; AID 1745845; further: on the % scale 0 is the no-effect control and ±100 the full control effect; nearly all actives have a fitted effect of over 55% in size
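ATXN2-luciferase reporter cells (luciferase flanked by upstream and downstream ATXN2 gene portions) were treated 24 h at 37 °C with compounds at up to 57 uM. SteadyGlo luminescence gave expression; GF-AFC fluorescence gave viability.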
KB-3-1 tox: kills parental KB-3-1 adenocarcinoma cells. 1.4% of 400,000 active. KB-3-1 viability, CellTiter-Glo ATP luminescence, 72 h. AID 1347075. Potency, µM (titrated, usually from 46.1 µM), hits mostly cytotoxic; further: on the % scale 0 is the no-effect control and ±100 the full control effect; nearly all actives have a fitted effect of over 60% in size
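KB-3-1 cells, DMEM (no phenol red) + 10% FBS; compound by pin transfer, 72 h, 37 °C. Readout: CellTiter-Glo luminescence after 10 min. Data normalized, curve-fitted.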
An asterisk follows results filed as active; i = inactive; ? = inconclusive; . = not tested or not shown; ! = not active in a repeat. Rows were chosen to be rich in hits. Some 6.2% of all compounds tested hit in one or more screens of this group. The call rests on the fitted dose curve; in most records, active means well fitted curve in the direction sought with a large enough effect; inconclusive means small, poorly fitted or top-dose-only effect, or another doubt; inactive means no such curve, though single readings can be large; an effect the other way counts as inactive or inconclusive. Potency means the concentration at half of the fitted maximal effect.

SMILES | KB-V1 cytotox | ATXN viability | HT1080 IDH1KD tx | HT1080NT lethal | ATXN2 expr inh | KB-3-1 tox
Cc1ccc(-c2n[nH]c(=S)n2C)cc1Cl | 2.91µM* | i | 19.8% | 11.3% | -25.0% | 4.11µM*
O=[N+]([O-])c1ccc(O)c2ncccc12 | ? | 12.6µM*! | 16.4µM* | 6.51µM* | 10µM* | ?
COc1ccccc1-c1nnc(SC2CCc3ccccc3NC2=O)s1 (stereo unspecified) | 5.8µM* | i | -14.2% | 3.2% | 11.4% | i
O=C1CC(=O)Nc2cc(S(=O)(=O)Nc3cccc(Br)c3)ccc2N1 | i | i | . | . | 7.9% | i
COC(=O)c1ccc(NC(=O)c2nc(S(=O)(=O)Cc3cccc(C)c3)ncc2Cl)cc1 | 9.2µM* | 28.2µM* | 20.6µM* | 11.6µM* | ? | 14.6µM*
COc1cccc(-c2nc(SCc3cc(=O)c4cc(Cl)ccc4[nH]3)n[nH]2)c1 | i | ? | . | . | -17.2% | i
Cc1ccc(CNc2nc(NCc3ccccc3)nc3ccsc23)c(C)c1 | ? | ? | ? | 25.9µM* | ? | ?
CCOC(=O)C(/C(C)=N/NC(=O)C1CC1c1ccccc1)C(C)C (stereo unspecified) | 16.4µM* | i | -0.3% | -1.3% | -7.2% | i
CC(=O)c1cccc(OCc2cc(C(=O)N(C)Cc3nccs3)no2)c1 | i | i | 2.2% | 9.9% | . | i
COc1cc(Nc2ccc(C)cc2)c([N+](=O)[O-])nc1[N+](=O)[O-] | 5.8µM* | ? | 3.16µM* | 3.16µM* | 0.6% | ?
COc1cccc(CNC(=O)c2cc3c(=O)oc4ccc(C)cc4c3s2)c1 | i | i | . | . | 13.3% | i
COCCN(Cc1ccccc1)C(=O)c1ccc2c(=O)n3c(nc2c1)CCC3 | i | i | 9.2% | 17.1% | 0.2% | i
O=S(=O)(NCc1ccncc1)c1ccc(S(=O)(=O)NCC2CCCO2)cc1 (stereo unspecified) | i | i | 9.2% | 0.0% | -20.7% | 23.1µM*
O=C(Nc1ccon1)c1ccc(OC2CCCC2)cc1 | 18.4µM* | i | -2.2% | -0.3% | 98.9% | i
CCOC(=O)c1c(CN2CCN(C)CC2)oc2ccc(OC)cc12 | i | i | 1.1% | 7.3% | -7.8% | i
COc1ccc(OC)c(NC(=O)c2cc3cc(C)ccc3n2C)c1 | i | i | . | . | 4.6% | i
O=C(COc1ccc(S(=O)(=O)N2CCCCC2)cc1Cl)N1CCCC1 | i | i | -7.8% | -0.3% | 6.1% | i
CNc1nc(Nc2ccc(C)cc2C)c2sccc2n1 | 14.6µM* | i | ? | ? | -30.5% | 18.4µM*
CCn1c(=O)cc(SCC(=O)N2CCN(c3ccccc3OC)CC2)c2ccccc21 | 8.2µM* | i | ? | -4.1% | 25.2% | i
CCCCN(C)CCNC(=O)c1ccc(Cn2c(=S)[nH]c3ccc(Br)cc3c2=O)cc1 | i | i | 14.6µM* | 20.6µM* | . | i
CC(=O)c1ccc(NC(=O)CCCN2C(=O)/C(=C/C(C)=C/c3ccccc3)SC2=S)cc1 | 18.4µM* | . | 0.5% | 6.0% | 11.5% | ?
CC/C(=N\NC(=O)c1nnn(-c2nonc2N)c1CN(C)c1ccccc1)c1ccccc1 | i | ? | 0.4% | 2.9% | . | i
COc1cc(OC)cc(C(=O)NC(=S)NCCc2ccccc2)c1 | i | i | 35.5µM* | ? | -49.9% | i
CCN(CC)S(=O)(=O)c1cccc(-c2nnc(SCCCC(=O)c3ccccc3)o2)c1 | ? | . | -10.2% | 2.9% | . | i
CC(=O)c1ccc(-c2ccc(C(=O)Nc3nc(-c4ccccn4)cs3)o2)cc1 | ? | i | 10.3µM* | ? | -38.2% | ?
SMILES | KB-V1 cytotox | ATXN viability | HT1080 IDH1KD tx | HT1080NT lethal | ATXN2 expr inh | KB-3-1 tox
CCS(=O)(=O)c1ncc(Cl)c(C(=O)Nc2ccccc2)n1 | i | 14.1µM* | . | . | 11.2µM* | ?
O=C(CSc1oc(-c2ccco2)nc1S(=O)(=O)c1ccc(Cl)cc1)c1ccc(Cl)cc1 | i | i | . | . | -2.9% | i
O=C(NC1CCCCC1)N1CCN(CCc2ccccc2)CC1 | 18.4µM* | i | 3.6% | 4.6% | -8.4% | i
COc1cc2c(NC3CCN(C)CC3)nc(N3CCCN(C)CC3)nc2cc1OCCCN1CCOCC1 | i | . | . | . | . | ?
O=C1C=C(c2ccc3cc[nH]c3c2)C[C@@H](c2ccc3c(c2)OCO3)C1 | i | ? | -79.8% | 18.4µM* | -32.7% | i
NC(=O)c1oc2ccccc2c1NC(=O)c1ccc(F)cc1 | i | i | -4.6% | 0.0% | -5.8% | i
O=C(N/N=C/c1cccs1)c1cc(-c2ccncc2)nc2ccccc12 | 1.84µM* | i | -54.3% | -57.8% | -22.7% | ?
Cc1ccc(S(=O)(=O)N2CCCC2c2nc3ccccc3s2)cc1 (stereo unspecified) | 20.6µM* | i | -5.3% | 10.8% | -26.1% | i
CN1CCN(c2nc(-c3ccccc3)c3cc(Cl)ccc3n2)CC1 | ? | i | -24.1% | ? | -14.6% | ?
COc1ccc(CN2CCN(C(=O)c3ccco3)CC2)cc1OCc1ccccc1 | i | i | -18.9% | -11.7% | -1.5% | ?
O=C(NCc1ccccc1)C1C(=O)Nc2ccccc2C(=O)N1Cc1ccccc1 (stereo unspecified) | i | . | 12.9% | 12.8% | . | i
COc1ccc2c(c1)CCc1c(C(=O)N3CCCCCC3)noc1-2 | 14.6µM* | i | -0.9% | -1.6% | 43.1% | i
COC(=O)c1cc(C(=O)Nn2cnnc2)cc([N+](=O)[O-])c1 | i | i | 1.2% | 6.2% | . | i
Cc1cc(O)c2c(O)c3c(O)cccc3cc2c1 | . | i | . | . | -2.2% | .
Cc1nn2c(=O)cc(COC(=O)c3ccco3)nc2s1 | i | i | . | . | 8.9% | i
Cc1cc(Cl)ccc1Nc1nc(NCc2ccco2)nc2nccnc12 | i | . | . | . | . | i
CSC(=Nc1ccccc1)N=C(SCc1ccccc1)N(C)C | 5.8µM* | 9.47µM* | 13µM* | 20.6µM* | ? | 4.11µM*
COc1ccccc1CCc1nnc(CCC(=O)N(C)Cc2cccc3cnccc23)o1 | i | i | 1.5% | -2.3% | 0.0% | i
CC(=O)Nc1nc2ccc(S(=O)(=O)N3CCCC3)cc2s1 | i | i | 9.0% | 5.2% | -14.9% | i
CCCCCCCCNC(=O)CCNC(=O)c1ccc(C(C)(C)C)cc1 | 13µM* | i | -6.3% | -4.7% | 4.0% | i
Cc1nc(SCC(=O)N2CCN(c3ccccn3)CC2)c(C#N)c(C)c1C | 7.31µM* | i | 6.8% | 8.4% | -16.4% | i

Source: PubChem BioAssay (National Center for Advancing Translational Sciences (NCATS))
